Sampled rows, rich in hits. Any-hit rate of the full collection: about 2.1%.
mut p53 react = mutant p53 pathway re-activators, primary screen, cell-based, SW480, luciferase, single point, HTS; SW480 PUMA-promoter luciferase, p53 mutant reactivation; activation, % at 9.98 µM; 28,000 compounds, 1.5% hits; in the data active = activation above about 52%; inconclusive = no clear call, values can overlap the other calls
ID4 SMM = binders of human ID4 protein, primary screen, biochemical, small molecule microarray, single point; DNA-binding protein inhibitor ID-4 (Homo sapiens), P47928; calls only; Flag-ID4 binding, fluorescence F/B; AID 624137, 2012; 31,000 compounds, 1.2% hits; call rule not given here;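 note: a binder raises fluorescence above local background on the spot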
Target sequence (P47928 whole entry, looked up): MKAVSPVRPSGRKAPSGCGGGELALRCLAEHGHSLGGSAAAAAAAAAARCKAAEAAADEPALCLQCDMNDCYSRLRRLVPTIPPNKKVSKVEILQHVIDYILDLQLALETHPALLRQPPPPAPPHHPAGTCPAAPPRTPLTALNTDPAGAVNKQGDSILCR
STK33 kin inh = STK33 kinase inhibitors, primary screen, biochemical, luminescence, ADP-Glo, MBP substrate | inhibition, % at 12.5 µM | Serine/threonine-protein kinase 33 (Homo sapiens), Q9BYT3 | 27,000 compounds, 0.44% hits; in the data active = inhibition above about 20%; inconclusive = no clear call, values can overlap the other calls
The depositor's hits bear a star; i = inactive; ? = inconclusive; . = not tested or not shown; + = active, no number.

SMILES	mut p53 react	ID4 SMM	STK33 kin inh
C[C@@H]1CN([C@H](C)CO)C(=O)c2cc(NS(C)(=O)=O)ccc2O[C@@H](C)CCCCO[C@H]1CN(C)Cc1ccncc1	5	i	.
C[C@@H]1CN([C@H](C)CO)C(=O)Cc2cc(NS(=O)(=O)c3ccc(F)cc3)ccc2O[C@H]1CN(C)S(C)(=O)=O	.	.	-2
Cc1nc2cc(NC(=O)NCc3ccco3)ccc2o1	58*	i	-3
C[C@@H]1CN([C@@H](C)CO)C(=O)c2cc(-c3cccnc3)cnc2O[C@@H]1CN(C)C	.	i	.
C[C@@H]1CN([C@@H](C)CO)C(=O)c2cccc(NC(=O)Nc3ccc4c(c3)OCO4)c2O[C@H]1CN(C)C	74*	i	.
Cc1ccc(S(=O)(=O)N(C)C[C@H]2Oc3ccc(N(C)C)cc3CC(=O)N([C@@H](C)CO)C[C@@H]2C)cc1	5	.	-3
COC(=O)c1ccc(OCC(=O)Nc2cc(OC)ccc2OC)c(OC)c1	5	i	-1
Cn1c(SCC(=O)Nc2ccnc3ccccc23)nnc1-c1ccncc1	-28	+	-2
Cc1[nH]c2ccccc2c1C(=O)CSc1nnc(N)s1	1	i	-4
C[C@@H]1CN([C@H](C)CO)C(=O)CCCn2nncc2CO[C@H]1CN(C)S(=O)(=O)c1cn(C)cn1	.	.	-4
CNC[C@@H]1Oc2ccc(NC(=O)Nc3ccc4c(c3)OCO4)cc2CC(=O)N([C@@H](C)CO)C[C@@H]1C	5	i	2
COC(=O)CSc1nc(C)cc(C)n1	1	i	2
C[C@H]1CCCCO[C@@H](CN(C)C)[C@@H](C)CN([C@@H](C)CO)C(=O)c2cc(NC(=O)Nc3ccc(F)cc3)ccc2O1	4	i	.
Cc1noc(C)c1NC(=O)N(C)C[C@@H]1OCCCC[C@@H](C)Oc2ccc(NS(=O)(=O)c3cccs3)cc2C(=O)N([C@@H](C)CO)C[C@H]1C	8	i	.
O=C(COc1ccc(Br)cc1)Nc1ccc2oc(-c3ccc(F)cc3)nc2c1	69*	i	2
C[C@@H]1CN([C@@H](C)CO)C(=O)c2cc(N(C)C)ccc2O[C@H]1CN(C)S(=O)(=O)c1cccs1	4	i	.
Nc1nnc(SCC(=O)c2ccc3ccccc3c2)s1	95*	i	-2
NCCCCCNC(=O)[C@@H]1C[C@@H]2C(=O)NCC(=O)N2[C@@H]1c1cccc(OCCO)c1	.	+	-1
C[C@@H]1CCCCO[C@H](CN(C)C(=O)c2ccncc2)[C@@H](C)CN([C@H](C)CO)C(=O)c2cc(NS(=O)(=O)c3ccccc3)ccc2O1	2	i	-1
CCCn1c2ccccc2c2nnc(SCCN3CCCCC3)nc21	3	+	-4
C[C@H]1CN([C@@H](C)CO)C(=O)c2cc(NC(=O)CCC(F)(F)F)ccc2O[C@@H]1CN(C)Cc1ccncc1	.	.	-7
C[C@@H]1CCCCO[C@@H](CN(C)Cc2ccncc2)[C@H](C)CN([C@@H](C)CO)C(=O)c2cc(NC(=O)Nc3ccccc3)ccc2O1	-8	i	.
CC(=O)c1cccc(-n2c(CCC(=O)O)ccc2-c2ccc(C)cc2)c1	11	+	-6
COC(=O)C(CC#Cc1ccc2c(c1)[C@]1(C(=O)N2)[C@H](C(=O)Nc2nc3ccccc3s2)[C@H]2C(=O)O[C@H](c3ccccc3)[C@H](c3ccccc3)N2[C@@H]1c1ccccc1OCCO)C(=O)OC	.	i	-1
CNC[C@@H]1OCCCC[C@H](C)Oc2ccc(NS(=O)(=O)c3cn(C)cn3)cc2C(=O)N([C@H](C)CO)C[C@@H]1C	-1	i	.
SMILES	mut p53 react	ID4 SMM	STK33 kin inh
O=C(C[C@H]1CC[C@@H](NC(=O)C2CCC2)[C@@H](CO)O1)NCCCN1CCOCC1	.	+	.
Cc1ccc(-c2noc(CCC(=O)NC(C)(C)C)n2)cc1	61*	i	5
COc1ccc(CN(C)C[C@@H]2Oc3ccc(NC(=O)Cc4cn(C)c5ccccc45)cc3C(=O)N([C@@H](C)CO)C[C@@H]2C)cc1	-8	+	0
COC(=O)c1ccccc1NC(=O)COc1ccc(C(C)C)cc1Br	54*	i	-1
C[C@@H]1CCCCO[C@@H](CN(C)C)[C@@H](C)CN([C@H](C)CO)C(=O)c2cc(NS(=O)(=O)c3ccccc3)ccc2O1	.	.	1
C[C@@H]1CCCCO[C@H](CN(C)S(=O)(=O)c2ccc(F)cc2)[C@H](C)CN([C@@H](C)CO)C(=O)c2cc(NC(=O)NC3CCCCC3)ccc2O1	-13	.	.
COC(=O)Cc1c(C)c2c(OCC(N)=O)cc(C)cc2oc1=O	-6	i	4
COc1cc(NC(=O)COc2ccc(C(C)(C)C)cc2Br)c(OC)cc1Cl	21	i	0
CC(C)(C)NS(=O)(=O)c1ccc(NC(=O)COc2ccc3ccccc3c2Br)cc1	6	i	2
C[C@H](CO)N1C[C@H](C)[C@@H](CN(C)C(=O)Nc2ccc(F)cc2)Oc2ccc(NC(=O)Cn3cnnn3)cc2C1=O	-14	i	.
COc1ccc([Si](C)(C)[C@@H]2[C@@H](CCn3cc(CCO)nn3)O[C@]3(C(=O)N(Cc4cccc(N5CCOC5=O)c4)c4ccccc43)[C@H]2C)cc1	.	i	?
C[C@H](CO)N1C[C@H](C)[C@H](CN(C)S(=O)(=O)c2cccs2)OCCCC[C@H](C)Oc2ccc(NS(C)(=O)=O)cc2C1=O	-2	i	.
C=C1C(=O)O[C@@H]2C[C@@]3(C)[C@@H](O)C[C@@H](O)C(=C)[C@@H]3C[C@H]12	.	i	-2
CNC[C@@H]1OCCCC[C@H](C)Oc2ccc(NC(=O)Nc3ccc4c(c3)OCO4)cc2C(=O)N([C@@H](C)CO)C[C@@H]1C	2	+	.
CO[C@H](CN(C)Cc1ccc2c(c1)OCO2)[C@@H](C)CN(C(=O)c1ccccc1)[C@H](C)CO	.	i	.
